Results published in PubChem BioAssay (NCI).
About 79,000 compounds went through this panel and 15% of them were active in at least one assay; those are over-represented in the sample as a whole. Activity calls are given as the source filed them. Cut-off read from the data, not from the text of the source: active = growth inhibition above about 70%; inactive = the rest.

What was measured:
[1] = NCI Yeast Anticancer Drug Screen. Data for the rad52 strain (AID 147);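 note: 0% = growth of vehicle-treated control cultures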; conditions: S. cerevisiae rad52 mutant growth inhibition, stronger effect = higher value
Procedure, shortened: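 Growth of repair-deficient yeast cells was compared between compound-treated and vehicle-treated cultures to give percent inhibition.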

[2] = NCI Yeast Anticancer Drug Screen. Data for the wt1 strain (AID 149);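 note: 0% = growth of vehicle-treated wt1 cultures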; conditions: S. cerevisiae wt1 strain (SPY 50644) growth inhibition, stronger effect = higher value
Procedure, shortened: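 Readout: yeast growth inhibition, normalised to vehicle controls, in the wt1 strain exposed to test compounds.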

[3] = NCI Yeast Anticancer Drug Screen. Data for the rad50EPP+ strain (AID 151);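 note: 0% = growth of vehicle-treated control cultures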; conditions: S. cerevisiae rad50 mutant strain, stronger effect = higher value
Procedure, shortened: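 Measured: growth inhibition of rad50EPP+ yeast. Reference: vehicle-treated controls. Screen uses strains with defined genetic alterations in DNA damage repair or cell cycle control.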

[4] = NCI Yeast Anticancer Drug Screen. Data for the mgt1 strain (AID 153); conditions: S. cerevisiae mgt1 mutant growth inhibition, stronger effect = higher value
Procedure, shortened: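 Compounds were applied to mgt1 mutant yeast, and growth was then compared against vehicle-treated control cultures to give percent inhibition.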

[5] = NCI Yeast Anticancer Drug Screen. Data for the rad50 strain (AID 155);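 note: 0% = growth of vehicle-only cultures of the same strain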; conditions: S. cerevisiae rad50 strain growth inhibition, stronger effect = higher value
Procedure, shortened: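 Compounds were tested on a yeast strain with an engineered DNA damage repair alteration; the reported value is growth inhibition normalised to vehicle treatment.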

[6] = NCI Yeast Anticancer Drug Screen. Data for the mec2-1 strain (AID 157); conditions: S. cerevisiae mec2-1 strain, stronger effect = higher value
Procedure, shortened: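 Compounds were applied to mec2-1 yeast cells. Their growth was then compared with that of vehicle-treated cultures to give growth inhibition.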

[7] = NCI Yeast Anticancer Drug Screen. Data for the rad14 strain (AID 159);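 note: 0% = growth of vehicle-treated control cultures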; conditions: S. cerevisiae rad14 strain growth inhibition, stronger effect = higher value
Procedure, shortened: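 Compound-treated yeast with a defined DNA-repair lesion; growth inhibition normalised to vehicle-treated cultures.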

[8] = NCI Yeast Anticancer Drug Screen. Data for the sgs1 mgt1 strain (AID 161);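 note: 0% = growth of cultures given vehicle only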; conditions: S. cerevisiae sgs1 mgt1 strain, stronger effect = higher value
Procedure, shortened: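 Yeast cells carrying a defined DNA-repair defect were exposed to test compounds. Growth inhibition was measured relative to vehicle-treated controls.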

[9] = NCI Yeast Anticancer Drug Screen. Data for the CLN2oe strain (AID 163);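 note: 0% = growth of vehicle-only control cultures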; conditions: S. cerevisiae CLN2oe strain, stronger effect = higher value
Procedure, shortened: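 Cells of an engineered yeast line with disturbed cell-cycle regulation are treated with compound. Inhibition of growth is then calculated relative to the vehicle-treated reference.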

[10] = NCI Yeast Anticancer Drug Screen. Data for the cln2 rad14 strain (AID 165);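 note: 0% = growth equal to vehicle treated cultures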; conditions: S. cerevisiae cln2 rad14 strain, stronger effect = higher value
Procedure, shortened: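 Strain: cln2 rad14 yeast, altered in cell cycle control and DNA damage repair. Read-out: growth inhibition vs vehicle.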

[11] = NCI Yeast Anticancer Drug Screen. Data for the bub3 strain (AID 167); conditions: S. cerevisiae bub3 mutant strain, stronger effect = higher value
Procedure, shortened: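 Growth of a checkpoint-deficient yeast mutant is measured after compound exposure. Values represent inhibition relative to vehicle.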

[12] = NCI Yeast Anticancer Drug Screen. Data for the wt2 strain (AID 169);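 note: 0% = growth of vehicle-treated yeast cultures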; conditions: S. cerevisiae wt2 strain growth inhibition, stronger effect = higher value
Procedure, shortened: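 Growth of compound-treated yeast is measured and expressed as inhibition relative to vehicle-only controls.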

[13] = NCI Yeast Anticancer Drug Screen. Data for the mlh1 strain (AID 171);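 note: 0% = growth of vehicle-treated control cultures of the same strain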; conditions: S. cerevisiae mlh1 strain growth inhibition, stronger effect = higher value
Procedure, shortened: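 Test agents were incubated with yeast bearing a defined DNA damage repair or cell cycle control alteration; values are growth inhibition normalised to vehicle-treated cultures.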

[14] = NCI Yeast Anticancer Drug Screen. Data for the mlh1 rad18 strain (AID 175); conditions: S. cerevisiae mlh1 rad18 strain growth inhibition, stronger effect = higher value
Procedure, shortened: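 A repair-deficient yeast strain is exposed to test compound, and growth is scored relative to vehicle-treated controls.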

[15] = NCI Yeast Anticancer Drug Screen. Data for the rad18 strain (AID 177); conditions: S. cerevisiae rad18 mutant growth inhibition, stronger effect = higher value
Procedure, shortened: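 DNA-repair-defective yeast; compound treatment; growth inhibition scored against vehicle.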

[16] = NCI Yeast Anticancer Drug Screen. Data for the sgs1 strain (AID 173);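 note: 0% = growth of vehicle-only control cultures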; conditions: S. cerevisiae sgs1 mutant, stronger effect = higher value
Procedure, shortened: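 Strain with an altered DNA repair or cell cycle pathway exposed to compound. Growth then measured. Value = inhibition versus vehicle control.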

[17] = at 5.0 µM (retest, dose inferred, filed as 0.5)
[18] = at 50.0 µM (retest, dose inferred, filed as 5.0)

Measured: growth inhibition

CCCCCC(=O)c1ccc(O)cc1O
inactive: [1]; at 1.2 µM -14% | [1]; at 3.7 µM 1% | [1]; at 11.0 µM 10% | [2]; at 1.2 µM -14% | [2]; at 3.7 µM -18% | [2]; at 11.0 µM -6% | [3]; at 1.2 µM 15% | [3]; at 3.7 µM 23% | [3]; at 11.0 µM 33% | [3]; at 33.0 µM 59% | [4]; at 1.2 µM 17% | [4]; at 3.7 µM -2% | [4]; at 11.0 µM 12% | [5]; at 1.2 µM -7% | [5]; at 3.7 µM -4% | [5]; at 11.0 µM 2% | [6]; at 1.2 µM -7% | [6]; at 3.7 µM -6% | [6]; at 11.0 µM 10% | [7]; at 1.2 µM -9% | [7]; at 3.7 µM -5% | [7]; at 11.0 µM -3% | [8]; [17] -5% | [9]; at 1.2 µM -3% | [9]; at 3.7 µM 8% | [9]; at 11.0 µM 1% | [10]; [17] 37% | [11]; at 1.2 µM 8% | [11]; at 3.7 µM 14% | [11]; [17] 33% | [11]; at 11.0 µM 40% | [12]; at 1.2 µM -3% | [12]; at 3.7 µM -4% | [12]; at 11.0 µM -18% | [13]; at 1.2 µM 7% | [13]; at 3.7 µM 10% | [13]; at 11.0 µM 20% | [15]; at 1.2 µM -17% | [15]; at 3.7 µM 3% | [15]; at 11.0 µM 9%
active: [1]; at 33.0 µM 90% | [1]; at 100.0 µM 98% | [2]; at 33.0 µM 91% | [2]; at 100.0 µM 99% | [3]; at 100.0 µM 98% | [4]; at 33.0 µM 93% | [4]; at 100.0 µM 99% | [5]; [17] 92% | [5]; at 33.0 µM 91% | [5]; [18] 98% | [5]; at 50.0 µM 89.2% | [5]; at 100.0 µM 97% | [6]; [17] 91% | [6]; at 33.0 µM 95% | [6]; [18] 99% | [6]; at 50.0 µM 91.8% | [6]; at 100.0 µM 99% | [7]; at 33.0 µM 90% | [7]; at 100.0 µM 98% | [8]; [18] 92% | [9]; at 33.0 µM 86% | [9]; at 100.0 µM 99% | [10]; [18] 90% | [11]; at 33.0 µM 93% | [11]; [18] 92% | [11]; at 100.0 µM 99% | [12]; at 33.0 µM 87% | [12]; at 100.0 µM 99% | [13]; at 33.0 µM 90% | [13]; at 100.0 µM 95% | [14]; [17] 97% | [14]; [18] 99% | [14]; at 50.0 µM 91.2% | [15]; at 33.0 µM 92% | [15]; at 100.0 µM 98%

COc1ccc(N)c2c1C(=O)c1ccccc1C2=O
inactive: [1]; at 1.2 µM 6% | [1]; at 3.7 µM 11% | [1]; at 11.0 µM 46% | [2]; at 1.2 µM 0% | [2]; at 3.7 µM 11% | [2]; at 11.0 µM 14% | [2]; at 33.0 µM 47% | [3]; at 1.2 µM 9% | [3]; at 3.7 µM 26% | [3]; at 11.0 µM 59% | [4]; at 1.2 µM 3% | [4]; at 3.7 µM -3% | [4]; at 11.0 µM 8% | [4]; at 33.0 µM 39% | [5]; at 1.2 µM 7% | [5]; at 3.7 µM 8% | [5]; [17] 30% | [5]; at 11.0 µM 35% | [5]; [18] 39% | [5]; at 50.0 µM 60.2% | [6]; at 1.2 µM -9% | [6]; at 3.7 µM 0% | [6]; [17] 47% | [6]; at 11.0 µM 12% | [6]; at 33.0 µM 40% | [6]; [18] 56% | [6]; at 50.0 µM 32.1% | [8]; [17] -15% | [8]; at 50.0 µM 62.5% | [9]; at 1.2 µM -2% | [9]; at 3.7 µM 6% | [9]; at 11.0 µM 17% | [9]; at 33.0 µM 34% | [10]; [17] 62% | [10]; at 50.0 µM 32.5% | [11]; at 1.2 µM -25% | [11]; at 3.7 µM -24% | [11]; [17] 41% | [11]; at 11.0 µM -32% | [11]; at 33.0 µM 19% | [11]; at 50.0 µM 49% | [12]; at 1.2 µM -11% | [12]; at 3.7 µM -11% | [12]; at 11.0 µM -6% | [12]; at 33.0 µM 42% | [16]; at 1.2 µM -6% | [16]; at 3.7 µM -6% | [16]; at 11.0 µM 6% | [16]; at 33.0 µM 68% | [14]; [17] 27% | [14]; [18] 40% | [15]; at 1.2 µM -20% | [15]; at 3.7 µM -12% | [15]; at 11.0 µM -10% | [15]; at 33.0 µM 54%
active: [1]; at 33.0 µM 90% | [1]; at 100.0 µM 96% | [2]; at 100.0 µM 94% | [3]; at 33.0 µM 93% | [3]; at 100.0 µM 97% | [4]; at 100.0 µM 93% | [5]; at 33.0 µM 89% | [5]; at 100.0 µM 96% | [6]; at 100.0 µM 81% | [8]; [18] 79% | [9]; at 100.0 µM 89% | [10]; [18] 71% | [11]; [18] 72% | [11]; at 100.0 µM 93% | [12]; at 100.0 µM 93% | [16]; at 100.0 µM 96% | [14]; at 50.0 µM 77.5% | [15]; at 100.0 µM 93%
